Experimental data as given in the supplement of paper PMC10849652.
The full data set covers some 8,800 targets. This sample favours those with a hit. About 0.5% of all pairs of compound and target were hits.

Key:
Experiment in all cases: log2 fold change, soluble protein after heating vs DMSO (PISA); higher = thermal stabilisation; K562 lysate, 10 uM; active = over 0.2 and 3.5 SD of the protein, either way, in both replicates (recomputed)
vemurafenib = compound: CCCS(=O)(=O)Nc1ccc(F)c(C(=O)c2c[nH]c3ncc(-c4ccc(Cl)cc4)cc23)c1F [vemurafenib]
Method in brief: (§1)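 Values give the log-two fold change in thermal stability against solvent controls, from duplicates. Crude K562 extract at 1 mg/mL protein, made by dounce homogenisation in PBS pH 7.4 with 1 mM MgCl2, was treated with 10 μM compound for 30 min. After 3 min heating across 48°C-58°C, aliquots were pooled, adjusted to 0.5% NP-40 at 4°C and centrifuged at 21,000xg for 90 min. The supernatant was measured by TMTpro 16plex LC-MS/MS with channel sums equalised.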

[1] = compound: CCCS(=O)(=O)Nc1ccc(F)c(C(=O)c2c[nH]c3ncc(Cl)cc23)c1F
Method in brief: as §1

barasertib = compound: CCN(CCCOc1ccc2c(Nc3cc(CC(=O)Nc4cccc(F)c4)[nH]n3)ncnc2c1)CCOP(=O)(O)O [barasertib]
Method in brief: as §1

[2] = compound: CC[C@@H]1C(=O)N(C)c2cnc(Nc3ccc(C(=O)NC4CCN(C)CC4)cc3OC)nc2N1C1CCCC1
Method in brief: as §1

volasertib = compound: CC[C@@H]1C(=O)N(C)c2cnc(Nc3ccc(C(=O)N[C@H]4CC[C@H](N5CCN(CC6CC6)CC5)CC4)cc3OC)nc2N1C(C)C [volasertib]
Method in brief: as §1

[3] = compound: CCn1c(C(=O)N(C2CC2)C2CC2)cc2c3c(ncn3C)c(Nc3cc(C)n(C)n3)nc21
Method in brief: as §1

[4] = compound: CCn1cc(-c2ccnc3[nH]c(-c4cccc(CN(C)C)c4)cc23)c(-c2ccc(NC(=O)N(C)C)cc2)n1
Method in brief: as §1

[5] = compound: CN1CCC(CNc2ccc3ncc(-c4cccc(OC(F)(F)F)c4)n3n2)CC1
Method in brief: as §1

saracatinib = compound: CN1CCN(CCOc2cc(OC3CCOCC3)c3c(Nc4c(Cl)ccc5c4OCO5)ncnc3c2)CC1 [saracatinib]
Method in brief: as §1

sotrastaurin = compound: CN1CCN(c2nc(C3=C(c4c[nH]c5ccccc45)C(=O)NC3=O)c3ccccc3n2)CC1 [sotrastaurin]
Method in brief: as §1

alvocidib = compound: CN1CC[C@H](c2c(O)cc(O)c3c(=O)cc(-c4ccccc4Cl)oc23)[C@H](O)C1 [alvocidib]
Method in brief: as §1

Tubastatin A = compound: CN1CCc2c(c3ccccc3n2Cc2ccc(C(=O)NO)cc2)C1 [Tubastatin A]
Method in brief: as §1

[6] = compound: CNC(=O)C1=CC=CC=C1NC2=NC(=NC=C2Cl)NC3=C(C=C(C=C3)N4CCOCC4)OC
Method in brief: as §1

defactinib = compound: CNC(=O)c1ccc(Nc2ncc(C(F)(F)F)c(NCc3nccnc3N(C)S(C)(=O)=O)n2)cc1 [defactinib]
Method in brief: as §1

[7] = compound: CNc1nc(-c2ccc3c(N)n[nH]c3c2)cc(N2C[C@@H](C(=O)NC3CCCCC3)CC[C@H]2C)n1
Method in brief: as §1

encorafenib = compound: COC(=O)N[C@@H](C)CNc1nccc(-c2cn(C(C)C)nc2-c2cc(Cl)cc(NS(C)(=O)=O)c2F)n1 [encorafenib]
Method in brief: as §1

[8] = compound: COC(=O)[C@H](CCSC)NC(=O)C1=C(C=C(C=C1)NC[C@H](CS)N)C2=CC=CC=C2
Method in brief: as §1

alisertib = compound: COc1cc(Nc2ncc3c(n2)-c2ccc(Cl)cc2C(c2c(F)cccc2OC)=NC3)ccc1C(=O)O [alisertib]
Method in brief: as §1

[9] = compound: COc1cc2nc(-c3cc(F)ccc3O)nc(N[C@@H]3CNC[C@H]3C(C)(C)O)c2cc1OC
Method in brief: as §1

gefitinib = compound: COc1cc2ncnc(Nc3ccc(F)c(Cl)c3)c2cc1OCCCN1CCOCC1 [gefitinib]
Method in brief: as §1

Measured: log2 fold change

TLE3 isoform 4 (UniProt Q04726)
inactive: vemurafenib 0.009 | [1] 0.01 | barasertib 0.005 | [2] 0.065 | volasertib 0.021 | [3] 0.027 | [4] -0.001 | [5] 0.01 | saracatinib 0.017 | sotrastaurin -0.017 | alvocidib 0.023 | Tubastatin A 0.002 | [6] -0.013 | defactinib 0.004 | [7] 0.024 | encorafenib 0.014 | [8] -0.019 | alisertib -0.016 | [9] 0.002 | gefitinib -0.037

TPD52L2 isoform 7 (UniProt O43399)
Chain of UniProt O43399 (O43399 whole entry, looked up): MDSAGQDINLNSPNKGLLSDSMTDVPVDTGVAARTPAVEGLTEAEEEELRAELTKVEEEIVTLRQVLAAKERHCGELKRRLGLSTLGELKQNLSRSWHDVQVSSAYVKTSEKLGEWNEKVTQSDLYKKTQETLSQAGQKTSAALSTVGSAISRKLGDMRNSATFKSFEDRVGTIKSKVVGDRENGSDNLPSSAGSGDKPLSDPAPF
inactive: vemurafenib -0.02 | [1] -0.033 | barasertib 0.045 | [2] 0.048 | volasertib 0.017 | [3] 0.011 | [4] -0.14 | [5] 0.207 | saracatinib 0.003 | sotrastaurin 0.034 | alvocidib -0.043 | Tubastatin A 0.062 | [6] -0.005 | defactinib 0.023 | [7] 0.086 | encorafenib -0.026 | [8] 0.008 | alisertib -0.01 | [9] 0.037 | gefitinib 0.02

UBR3 isoform 4 (UniProt Q6ZT12)
Chain of UniProt Q6ZT12 (Q6ZT12 whole entry, looked up): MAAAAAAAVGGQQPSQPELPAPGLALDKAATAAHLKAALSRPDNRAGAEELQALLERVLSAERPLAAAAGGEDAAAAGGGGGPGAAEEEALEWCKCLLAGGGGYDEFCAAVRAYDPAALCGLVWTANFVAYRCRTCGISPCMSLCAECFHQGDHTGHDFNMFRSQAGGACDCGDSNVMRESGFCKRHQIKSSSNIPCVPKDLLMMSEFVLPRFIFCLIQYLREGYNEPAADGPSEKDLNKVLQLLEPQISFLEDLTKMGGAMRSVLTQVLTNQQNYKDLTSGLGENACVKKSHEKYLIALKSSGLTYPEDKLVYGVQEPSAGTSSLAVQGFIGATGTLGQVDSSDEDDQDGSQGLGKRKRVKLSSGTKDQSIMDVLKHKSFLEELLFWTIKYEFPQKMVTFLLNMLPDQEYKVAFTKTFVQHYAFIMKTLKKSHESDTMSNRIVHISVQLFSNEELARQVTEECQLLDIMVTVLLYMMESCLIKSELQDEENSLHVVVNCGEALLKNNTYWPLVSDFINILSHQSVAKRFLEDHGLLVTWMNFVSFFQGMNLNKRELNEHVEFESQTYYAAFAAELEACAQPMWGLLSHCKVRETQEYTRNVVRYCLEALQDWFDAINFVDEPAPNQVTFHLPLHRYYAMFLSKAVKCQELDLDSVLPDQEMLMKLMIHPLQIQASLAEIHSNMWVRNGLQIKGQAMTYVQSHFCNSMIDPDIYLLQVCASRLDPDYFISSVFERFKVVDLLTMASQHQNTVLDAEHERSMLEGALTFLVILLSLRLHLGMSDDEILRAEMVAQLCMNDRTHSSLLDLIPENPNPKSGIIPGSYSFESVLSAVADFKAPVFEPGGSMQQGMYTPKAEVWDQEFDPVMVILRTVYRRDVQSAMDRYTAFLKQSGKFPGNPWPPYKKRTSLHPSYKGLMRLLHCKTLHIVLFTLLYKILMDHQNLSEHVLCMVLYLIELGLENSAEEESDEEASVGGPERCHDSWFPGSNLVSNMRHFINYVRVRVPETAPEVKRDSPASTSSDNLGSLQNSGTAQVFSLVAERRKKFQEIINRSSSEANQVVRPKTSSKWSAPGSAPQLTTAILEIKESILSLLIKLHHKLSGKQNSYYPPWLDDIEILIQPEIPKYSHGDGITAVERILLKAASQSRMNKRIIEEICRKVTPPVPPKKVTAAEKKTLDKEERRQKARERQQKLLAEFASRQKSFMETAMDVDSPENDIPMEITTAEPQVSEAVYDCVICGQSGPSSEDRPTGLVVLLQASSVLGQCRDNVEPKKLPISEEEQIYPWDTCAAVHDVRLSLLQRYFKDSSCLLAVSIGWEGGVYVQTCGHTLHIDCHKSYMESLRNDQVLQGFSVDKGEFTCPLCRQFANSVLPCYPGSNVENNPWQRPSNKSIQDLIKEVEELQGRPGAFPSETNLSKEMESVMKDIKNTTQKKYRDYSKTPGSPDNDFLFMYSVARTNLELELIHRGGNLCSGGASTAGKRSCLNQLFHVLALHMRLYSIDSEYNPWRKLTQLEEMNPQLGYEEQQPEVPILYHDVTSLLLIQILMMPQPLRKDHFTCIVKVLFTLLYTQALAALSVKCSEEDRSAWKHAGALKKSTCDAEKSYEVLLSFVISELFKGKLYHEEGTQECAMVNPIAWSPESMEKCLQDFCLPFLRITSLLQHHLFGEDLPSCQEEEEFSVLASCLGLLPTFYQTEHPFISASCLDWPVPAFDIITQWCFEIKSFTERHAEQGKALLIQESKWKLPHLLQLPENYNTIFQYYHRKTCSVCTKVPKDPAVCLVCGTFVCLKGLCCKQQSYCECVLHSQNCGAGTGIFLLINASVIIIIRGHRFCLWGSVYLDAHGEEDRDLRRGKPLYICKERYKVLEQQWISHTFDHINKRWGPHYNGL
inactive: vemurafenib 0.035 | [1] -0.001 | barasertib 0.026 | [2] -0.033 | volasertib -0.091 | [3] -0.011 | [4] -0.015 | [5] -0.044 | saracatinib 0.044 | sotrastaurin 0.009 | alvocidib 0.012 | Tubastatin A -0.155 | [6] 0.074 | defactinib -0.062 | [7] -0.03 | encorafenib -0.006 | [8] 0.054 | alisertib -0.005 | [9] 0.005 | gefitinib 0.018

UBE2L6 (UniProt O14933)
inactive: vemurafenib 0.031 | [1] -0.035 | barasertib 0.229 | [2] 0.041 | volasertib 0.008 | [3] 0.022 | [4] 0.037 | [5] -0.115 | saracatinib -0.034 | sotrastaurin -0.03 | alvocidib 0.034 | Tubastatin A -0.051 | [6] 0.082 | defactinib 0.065 | [7] -0.005 | encorafenib 0.06 | alisertib 0.004 | [9] -0.026 | gefitinib 0.092
active: [8] -0.36

TRAPPC10 (UniProt P48553)
inactive: vemurafenib 0.022 | [1] 0.009 | barasertib 0.027 | [2] -0.063 | volasertib -0.052 | [3] 0.022 | [4] -0.061 | [5] 0.071 | saracatinib 0.016 | sotrastaurin -0.039 | alvocidib -0.034 | Tubastatin A -0.074 | [6] 0.01 | defactinib -0.034 | [7] 0.011 | encorafenib 0.009 | [8] -0.047 | alisertib 0.015 | [9] -0.001 | gefitinib -0.029

TRIM56 (UniProt Q9BRZ2)
Chain of UniProt Q9BRZ2 (Q9BRZ2 whole entry, looked up): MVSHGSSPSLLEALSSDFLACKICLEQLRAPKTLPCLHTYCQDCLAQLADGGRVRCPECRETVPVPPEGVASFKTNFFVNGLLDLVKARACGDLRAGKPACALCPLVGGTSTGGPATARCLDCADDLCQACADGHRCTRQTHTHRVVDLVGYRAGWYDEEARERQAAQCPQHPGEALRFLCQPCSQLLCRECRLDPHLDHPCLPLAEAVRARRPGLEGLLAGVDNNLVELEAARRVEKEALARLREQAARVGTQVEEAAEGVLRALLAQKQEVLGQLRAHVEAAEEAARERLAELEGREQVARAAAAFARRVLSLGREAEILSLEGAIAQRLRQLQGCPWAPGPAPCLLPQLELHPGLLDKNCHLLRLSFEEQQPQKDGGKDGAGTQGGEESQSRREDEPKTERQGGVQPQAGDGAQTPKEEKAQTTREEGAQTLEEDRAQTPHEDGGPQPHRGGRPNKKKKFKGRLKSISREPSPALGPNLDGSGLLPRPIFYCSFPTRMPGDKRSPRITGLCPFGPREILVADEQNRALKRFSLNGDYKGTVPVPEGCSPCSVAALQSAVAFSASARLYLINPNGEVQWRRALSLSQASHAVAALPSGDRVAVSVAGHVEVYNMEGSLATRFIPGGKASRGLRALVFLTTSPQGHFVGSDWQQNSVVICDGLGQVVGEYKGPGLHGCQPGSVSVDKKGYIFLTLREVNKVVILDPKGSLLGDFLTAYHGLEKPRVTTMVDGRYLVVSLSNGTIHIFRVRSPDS
inactive: vemurafenib 0.026 | [1] 0.026 | barasertib -0.039 | [2] 0.006 | volasertib -0.029 | [3] -0.04 | [4] 0.227 | [5] -0.102 | saracatinib 0.031 | sotrastaurin -0.019 | alvocidib -0.013 | Tubastatin A -0.13 | [6] 0.067 | defactinib 0.008 | [7] -0.059 | encorafenib 0.068 | [8] -0.21 | alisertib 0.04 | [9] 0.001 | gefitinib -0.01

TFIP11 (UniProt Q9UBB9)
Chain of UniProt Q9UBB9 (Q9UBB9 whole entry, looked up): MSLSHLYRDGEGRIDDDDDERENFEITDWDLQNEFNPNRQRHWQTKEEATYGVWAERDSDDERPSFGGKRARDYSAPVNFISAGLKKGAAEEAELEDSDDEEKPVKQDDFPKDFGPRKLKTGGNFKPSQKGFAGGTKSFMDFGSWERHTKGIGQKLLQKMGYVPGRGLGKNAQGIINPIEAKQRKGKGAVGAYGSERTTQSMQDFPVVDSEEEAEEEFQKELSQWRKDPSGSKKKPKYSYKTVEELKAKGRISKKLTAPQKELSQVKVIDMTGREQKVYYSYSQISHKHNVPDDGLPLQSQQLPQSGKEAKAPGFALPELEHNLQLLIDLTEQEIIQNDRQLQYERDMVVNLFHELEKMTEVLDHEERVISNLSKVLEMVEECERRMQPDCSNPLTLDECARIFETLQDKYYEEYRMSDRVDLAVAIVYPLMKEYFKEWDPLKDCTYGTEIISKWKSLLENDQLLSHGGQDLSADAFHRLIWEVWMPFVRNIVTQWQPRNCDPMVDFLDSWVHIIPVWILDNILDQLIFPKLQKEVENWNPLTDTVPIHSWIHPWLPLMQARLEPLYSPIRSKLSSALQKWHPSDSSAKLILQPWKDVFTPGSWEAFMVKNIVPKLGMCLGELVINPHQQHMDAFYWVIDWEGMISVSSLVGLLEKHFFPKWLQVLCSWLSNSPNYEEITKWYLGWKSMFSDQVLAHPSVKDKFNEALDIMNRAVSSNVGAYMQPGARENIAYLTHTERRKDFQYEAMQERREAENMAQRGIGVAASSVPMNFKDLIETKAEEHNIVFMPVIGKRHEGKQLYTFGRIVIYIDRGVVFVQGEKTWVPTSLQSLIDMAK
inactive: vemurafenib 0.017 | [1] 0.025 | barasertib -0.09 | [2] -0.018 | volasertib -0.059 | [3] 0.048 | [4] -0.027 | [5] -0.037 | saracatinib 0.018 | sotrastaurin 0.027 | alvocidib -0.013 | Tubastatin A -0.135 | [6] 0.024 | defactinib 0.061 | [7] -0.023 | encorafenib 0.042 | alisertib 0.062 | [9] 0.013 | gefitinib -0.041
active: [8] 0.381

TRIM33 isoform 2 (UniProt Q9UPN9)
inactive: vemurafenib -0.018 | [1] -0.003 | barasertib 0.009 | [2] -0.008 | volasertib -0.039 | [3] 0.023 | [4] -0.132 | [5] 0.05 | saracatinib 0.027 | sotrastaurin 0.043 | alvocidib -0.029 | Tubastatin A -0.131 | [6] 0.016 | defactinib -0.001 | [7] -0.006 | encorafenib 0.006 | [8] 0.052 | alisertib -0.003 | [9] 0.046 | gefitinib 0.005

UBL4A (UniProt P11441)
active: [4] 0.33
inactive: vemurafenib -0.032 | [1] -0.001 | barasertib 0.089 | [2] -0.081 | volasertib -0.02 | [3] 0.121 | [5] -0.094 | saracatinib 0.028 | sotrastaurin 0 | alvocidib 0.016 | Tubastatin A -0.039 | [6] -0.015 | defactinib 0.006 | [7] -0.008 | encorafenib 0.046 | [8] -0.043 | alisertib 0.018 | [9] -0.059 | gefitinib -0.033

TESC (UniProt Q96BS2)
Chain of UniProt Q96BS2 (Q96BS2 whole entry, looked up): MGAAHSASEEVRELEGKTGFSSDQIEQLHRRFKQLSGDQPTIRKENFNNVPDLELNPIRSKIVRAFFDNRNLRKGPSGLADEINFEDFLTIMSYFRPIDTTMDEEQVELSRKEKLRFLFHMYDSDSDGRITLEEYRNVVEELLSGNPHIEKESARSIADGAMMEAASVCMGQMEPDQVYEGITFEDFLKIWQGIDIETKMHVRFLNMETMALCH
inactive: vemurafenib 0.045 | [1] 0.029 | [2] 0.047 | volasertib 0.036 | [3] -0.004 | [4] 0.109 | [5] -0.023 | saracatinib 0.063 | sotrastaurin 0.012 | alvocidib -0.037 | Tubastatin A 0.022 | [6] -0.008 | defactinib -0.007 | [7] -0.034 | encorafenib 0.033 | [8] -0.037 | alisertib -0.053 | [9] -0.058 | gefitinib 0.091
active: barasertib 0.291

TRAPPC12 (UniProt Q8WVT3)
inactive: vemurafenib 0.039 | [1] -0.001 | barasertib -0.007 | [2] 0.047 | volasertib -0.083 | [3] -0.03 | [4] -0.027 | [5] -0.009 | saracatinib 0.028 | sotrastaurin -0.003 | alvocidib -0.009 | Tubastatin A -0.079 | [6] 0.063 | defactinib 0.002 | [7] -0.039 | encorafenib 0.065 | [8] 0.057 | alisertib 0.034 | [9] 0.01 | gefitinib 0.022

UBE2D1 (UniProt P51668)
inactive: vemurafenib -0.013 | [1] 0.022 | barasertib 0.014 | [2] 0.012 | volasertib -0.046 | [3] 0.089 | [4] 0.007 | [5] -0.025 | saracatinib 0.043 | sotrastaurin -0.021 | alvocidib 0.003 | Tubastatin A -0.045 | [6] 0.06 | defactinib 0.028 | [7] -0.027 | encorafenib -0.025 | [8] -0.042 | alisertib 0.028 | [9] -0.036 | gefitinib 0.106

TBRG4 (UniProt Q969Z0)
Chain of UniProt Q969Z0 (Q969Z0 whole entry, looked up): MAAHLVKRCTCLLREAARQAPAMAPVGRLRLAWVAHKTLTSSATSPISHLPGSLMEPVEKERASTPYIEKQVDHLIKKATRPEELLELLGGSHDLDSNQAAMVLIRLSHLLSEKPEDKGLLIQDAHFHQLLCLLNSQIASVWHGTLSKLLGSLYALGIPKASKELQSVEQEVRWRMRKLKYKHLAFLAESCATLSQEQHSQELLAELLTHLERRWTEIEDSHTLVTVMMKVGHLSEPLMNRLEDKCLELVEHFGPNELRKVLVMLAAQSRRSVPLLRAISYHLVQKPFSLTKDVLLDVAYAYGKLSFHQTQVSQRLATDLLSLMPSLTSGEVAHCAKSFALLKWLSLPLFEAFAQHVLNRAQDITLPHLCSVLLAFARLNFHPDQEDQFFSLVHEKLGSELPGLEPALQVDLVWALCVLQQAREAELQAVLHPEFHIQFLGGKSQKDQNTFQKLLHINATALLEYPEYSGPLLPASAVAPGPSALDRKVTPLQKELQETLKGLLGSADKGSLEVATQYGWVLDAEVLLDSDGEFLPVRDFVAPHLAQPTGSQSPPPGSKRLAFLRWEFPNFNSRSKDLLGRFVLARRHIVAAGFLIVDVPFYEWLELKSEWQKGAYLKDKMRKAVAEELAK
inactive: vemurafenib -0.016 | [1] 0.008 | barasertib 0.051 | [2] -0.075 | volasertib -0.079 | [3] 0.048 | [4] 0.052 | [5] -0.128 | saracatinib 0.026 | sotrastaurin 0.013 | alvocidib 0.017 | Tubastatin A -0.089 | [6] 0.007 | defactinib 0.071 | [7] -0.018 | encorafenib 0.01 | [8] -0.013 | alisertib 0.037 | [9] -0.008 | gefitinib -0.015

TK1 (UniProt P04183)
inactive: vemurafenib 0.022 | [1] 0.013 | barasertib -0.007 | [2] 0.009 | volasertib 0.031 | [3] -0.008 | [4] -0.124 | [5] 0.104 | saracatinib -0.002 | sotrastaurin 0.002 | alvocidib -0.051 | Tubastatin A 0.004 | [6] 0.006 | defactinib -0.011 | [7] 0.032 | encorafenib -0.018 | [8] -0.025 | alisertib -0.002 | [9] 0.017 | gefitinib 0.013

TCF3 (UniProt P15923)
inactive: vemurafenib -0.01 | [1] 0.002 | barasertib 0.012 | [2] 0.129 | volasertib 0.002 | [3] 0.047 | [4] 0.028 | [5] 0.043 | saracatinib -0.158 | sotrastaurin 0.002 | alvocidib -0.039 | Tubastatin A -0.066 | [6] 0.034 | defactinib 0.089 | [7] 0.19 | encorafenib 0.135 | [8] -0.051 | alisertib 0.047 | [9] 0.027 | gefitinib 0.023

TTC4 (UniProt O95801)
Chain of UniProt O95801 (O95801 whole entry, looked up): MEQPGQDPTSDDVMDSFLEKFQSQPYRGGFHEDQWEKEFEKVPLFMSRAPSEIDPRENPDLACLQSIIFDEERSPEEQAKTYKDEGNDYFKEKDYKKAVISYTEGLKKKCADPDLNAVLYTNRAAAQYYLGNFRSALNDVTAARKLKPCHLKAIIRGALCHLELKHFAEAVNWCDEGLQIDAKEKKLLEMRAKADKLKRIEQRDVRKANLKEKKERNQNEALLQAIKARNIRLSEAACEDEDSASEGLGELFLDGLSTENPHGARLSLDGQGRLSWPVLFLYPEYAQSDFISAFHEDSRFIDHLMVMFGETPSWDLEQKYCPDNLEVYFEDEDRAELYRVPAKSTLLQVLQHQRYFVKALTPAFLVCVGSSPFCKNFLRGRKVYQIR
inactive: vemurafenib 0.004 | [1] 0.05 | barasertib -0.004 | [2] 0.008 | volasertib -0.024 | [3] 0.007 | [4] -0.089 | [5] -0.027 | saracatinib 0.033 | sotrastaurin 0.005 | alvocidib -0.012 | Tubastatin A -0.183 | [6] 0.078 | defactinib 0.004 | [7] 0.003 | encorafenib 0.021 | [8] -0.005 | alisertib 0.008 | [9] -0.017 | gefitinib -0.003
